Data on ten molecules can be found in PubChem BioAssay (NCATS).

Assay [1] concerns the target Lysosomal acid glucosylceramidase (Homo sapiens) (UniProt P04062). Briefly: Glucocerebrosidase-p2 (AID 348; in the data active = potency below about 10 µM; also: potency is read from the fitted curve at half-maximal effect). Conditions: purified GBA, blue fluorogenic substrate, 40 min. The method, boiled down: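 Normal human glucocerebrosidase (0.2 nM) with blue fluorogenic substrate (80 uM final) in citrate/phosphate pH 5.9 with 10mM sodium taurocholate, 0.01% tween-20; 40 min RT, NaOH/glycine stop; fluorescence Ex 365/Em 440; AC50 from a titration from 0.6 nM upwards.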

The nature of assay [2]: NFAT Signaling Pathway (AID 444; active = well fitted curve in either direction with a large enough effect, not every such curve was filed as active;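 also: carbachol stimulus at about its EC50 of 1 µM final; % is scaled to controls: 0 for no effect and ±100 for the full control effect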). Conditions: Jurkat NFAT-bla M1, carbachol, beta-lactamase ratio, 5 h; at 7.69 µM (top of the series) unless noted. The method, boiled down: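 Jurkat cells carrying an NFAT-driven β-lactamase reporter and co-transfected muscarinic M1 receptor were treated with compound plus carbachol (1 uM final, an EC50 level) for 5 h at 37 °C. CCF4 loading followed for 1 h at RT; 460/530 nm ratio gave %activity.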

Assay [3] in a line: Stat Signaling Pathway (AID 446; active = well fitted curve in either direction with a large enough effect, not every such curve was filed as active;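 also: ME-180 cervical cancer cells given 40 pM IL-6 alongside compound; SIE-controlled beta-lactamase reporter measured as 460/530 nm FRET emission ratio; % is scaled to controls: 0 for no effect and ±100 for the full control effect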). Conditions: ME-180 SIE beta-lactamase reporter, IL-6 stimulated, 5 h; at 7.69 µM (top of the series) unless noted. The method, boiled down: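 Emission at 460 and 530 nm (excitation 405 nm) reports SIE-controlled beta-lactamase in ME-180 cells. Cells received compound with 40 pM IL-6 for 5 hrs at 37 C; data scaled between 300 pM IL-6 and 125 nM JAK-inhibitor controls.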

Assay [4] has as its target Glucocorticoid receptor (Homo sapiens) (UniProt P04150). Put plainly: GR-GFP Redistribution (AID 450;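 active = compounds whose dose series gives a full or clear partial fitted curve of increased nuclear translocation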; also: potency is read from the fitted curve at half-maximal effect). Particulars: U2OS GR-GFP nuclear translocation, laser cytometry, 2 h.
Assay [5] has the same target. Put plainly: GR-EFC Redistribution (AID 451; calls by dose curve; also: potency is read from the fitted curve at half-maximal effect). Conditions: CHO-K1 GR-EFC translocation, beta-gal luminescence, 2 h. The method, boiled down: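 CHO-K1 cells stably expressing nuclear-localized β-gal enzyme acceptor and GR fused C-terminally to the enzyme donor fragment; ligand-driven nuclear translocation restores β-gal by complementation. Compounds titrated up to 46 uM final, 2 h at 37 °C; luminescence read.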

The target of assay [6] is Mitogen-activated protein kinase 10 (Mus musculus) (UniProt Q61831). Briefly: JNK3 AlphaScreen Assay (AID 530; active = well fitted curve in either direction with a large enough effect, not every such curve was filed as active;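 also: kinase came from lysate of stimulated human HepG2 cells; % is scaled to controls: 0 for no effect and ±100 for the full control effect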). Conditions: JNK3 lysate, c-Jun phosphorylation; series mostly up to 57.1 µM. The method, boiled down: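 Biotinylated GST-cJun(1-79) served as substrate for JNK3 in HepG2 lysates stimulated with IL-1beta and TNF-alpha. ATP was 10 uM final, pH 7.6. Ser73 phosphorylation was quantified by AlphaScreen (680 nm excitation).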
A general note: Alpha assays give light when donor and acceptor beads are brought close together.

Assay [7] deals with 3',5'-cyclic-AMP phosphodiesterase 4B (Homo sapiens) (UniProt Q07343). Put plainly: qHTS Assay for Inhibitors of PDE-IV (AID 607; active = well fitted activation curve with a large enough effect in the main read-out, with a control signal flat, not every such curve was filed as active; also: % of control where 0% means no effect). Conditions: HEK293 ACTOne CNG channel cells, membrane potential fluorescence; series mostly up to 22.9 µM. The method, boiled down: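 The readout is membrane depolarisation from a cAMP-sensing CNG channel, detected with a potential dye at ex 535/em 590. Cells were HEK293-derived (endogenous PDE-IV) at 1000 cells/well, titrated up to 22.9 uM final.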
Background: Quantitative high-throughput screening tests each substance at several concentrations.

The target in assay [8] is Dual specificity protein kinase CLK4 (Homo sapiens) (UniProt Q9HAZ1). Briefly: qHTS Assay for Inhibitors of CDC-like Kinase 4 (ADP-Glo Assay) (AID 1771). Also: nearly all actives have a fitted effect of over 70% in size. Also: potency is read from the fitted curve at half-maximal effect. Particulars: recombinant CLK4, ADP-Glo luminescence; series mostly up to 80 µM. The method, boiled down:
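25 nM Clk4, 100 uM RS peptide, 1 uM ATP (final); 2 mM MgCl2, 0.5 mM EGTA, 2.5 mM DTT, 0.01% Triton X-100; 1 hr RT. ADP-Glo readout: ATP depletion 45 min, conversion/luciferase 30 min, luminescence.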

For assay [9] the target is unchanged. Briefly: qHTS Assay for Inhibitors of CDC-like Kinase 4 (ADP-FP Assay) (AID 1795). Also: % is scaled to controls: 0 for no effect and ±100 for the full control effect; nearly all actives have a fitted effect of over 60% in size. Conditions: Transcreener ADP fluorescence polarization; series mostly up to 50 µM. The method, boiled down:
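Recombinant human Clk4 (6.25 nM) phosphorylated RS repeat peptide (100 uM) with 1 uM ATP in Tris pH 7.5/MgCl2/EGTA/DTT/Triton buffer for one hour. ADP was quantified by Transcreener competitive fluorescence polarization against an ADP calibration curve.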

In assay [10] the target is Ubiquitin carboxyl-terminal hydrolase 1 (Homo sapiens) (UniProt O94782). Briefly: Inhibitors of USP1/UAF1: Pilot qHTS (AID 504865).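 Also: rhodamine fluorescence freed from ubiquitin-rhodamine substrate followed over time; top concentration of the series differs between compounds; % is scaled to controls: 0 for no effect and ±100 for the full control effect; nearly all actives have a fitted effect of over 35% in size.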 Conditions: purified USP1/UAF1, Ub-rhodamine cleavage fluorescence; series mostly up to 54.9 µM. The method, boiled down: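 USP1/UAF1 complex (1nM) preincubated with compound 15 min at room temperature, then Ub-Rho substrate (150nM final) added. Fluorescence read kinetically at 480/540 nm, 6 reads every 60 seconds. Buffer: 50mM HEPES pH 7.8, 0.5mM EDTA, 0.1 mg/ml BSA, 1mM TCEP, 0.01% Tween-20.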

Assay [11] can be described thus: Primary qHTS for small molecule stabilizers of the endoplasmic reticulum resident proteome: Secreted ER Calcium Modulated Protein (SERCaMP) assay (AID 1508630). Also: % is scaled to controls: 0 for no effect and ±100 for the full control effect. Particulars: SH-SY5Y GLuc-SERCaMP (Gaussia luciferase released on ER calcium loss) secretion, thapsigargin, luminescence; series mostly up to 38.4 µM. The method, boiled down:
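The SH-SY5Y reporter protocol was run at 3 concentrations up to 38.3 uM (primary) or 11 concentrations (follow-up): 16 h compound, 100 nM thapsigargin for 4 h, then extracellular luciferase luminescence.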

A short description of assay [12]: AP1 Signaling Pathway (AID 357; active = well fitted curve in either direction with a large enough effect, not every such curve was filed as active). Conditions: ME-180 AP-1-bla reporter, EGF-induced, beta-lactamase ratio, 5 h; at 7.69 µM (top of the series) unless noted. The method, boiled down:
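AP-1-bla ME-180 cells, Opti-MEM + 0.5% dialyzed FBS, plated overnight 37 °C. Cpd titration + EC50 EGF, 5 h 37 °C. CCF4 2.5 h RT; ex 405, em 460/530 ratio → %activity, AC50.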

Assay [13] deals with Cytochrome P450 1A2 (Homo sapiens) (UniProt P05177). Put plainly: p450-cyp1a2 (AID 410; calls by dose curve; also: potency is read from the fitted curve at half-maximal effect). Particulars: recombinant CYP1A2, luciferin-ME demethylation, luminescence; series mostly up to 57 µM. The method, boiled down:
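20nM CYP1A2, 100uM Luciferin-ME (=Km), 100mM KPO4; cpd 10 min RT; +NADPH regen, 60 min RT; stop/detect 20 min; luminescence. Normalized to furafylline 57 uM = full inhibition.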

Assay [14] deals with Cytochrome P450 3A4 (Homo sapiens) (UniProt P08684). Put plainly: qHTS Assay for Inhibitors and Substrates of Cytochrome P450 3A4 (AID 884). Also: potency is read from the fitted curve at half-maximal effect; nearly all actives have a fitted effect of over 50% in size. Particulars: recombinant CYP3A4, Luciferin-PPXE luminescence; series mostly up to 57.1 µM. The method, boiled down:
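Luminescent readout of luciferin produced by CYP3A4 (20 nM) dealkylation of Luciferin-PPXE, 25 uM (its KM). NADPH-driven reaction ran 60 min at RT after 10 min compound preincubation; data scaled to 57 uM ketoconazole as 100% inhibition.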

Assay [15] has the same target. Put plainly: qHTS Assay for Activators of Cytochrome P450 3A4 (AID 885). Also: nearly all actives have a fitted effect of over 65% in size. Conditions: recombinant CYP3A4, Luciferin-PPXE luminescence, 60 min; series mostly up to 57.1 µM. The method, boiled down:
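Activators are scored by enhanced luminescence from CYP3A4 conversion of luciferin-PPXE (25uM, equal to KM) to luciferin, after 60 min at RT with an NADPH-regenerating system.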

The target of assay [16] is Cytochrome P450 2C9 (Homo sapiens) (UniProt P11712). Briefly: qHTS Assay for Inhibitors and Substrates of Cytochrome P450 2C9 (AID 883). Also: nearly all actives have a fitted effect of over 60% in size. Also: potency is read from the fitted curve at half-maximal effect. Conditions: recombinant CYP2C9, luciferin-H luminescence, 60 min; series mostly up to 57.1 µM. The method, boiled down:
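Human CYP2C9 (10nM) hydroxylated Luciferin-H (100uM, at its KM) to luciferin in 25mM KPO4. Compound was preincubated 10 min at 37C, then NADPH regeneration started a 60 min reaction at 37C. Luminescence was read after detection reagent, normalized to 57uM sulphaphenazole.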

In assay [17] the target is Cytochrome P450 2C19 (Homo sapiens) (UniProt P33261). Put plainly: qHTS Assay for Inhibitors and Substrates of Cytochrome P450 2C19 (AID 899). Also: potency is read from the fitted curve at half-maximal effect; nearly all actives have a fitted effect of over 60% in size. Conditions: recombinant CYP2C19, luciferin-H EGE luminescence; series mostly up to 57.1 µM. The method, boiled down: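 Human CYP2C19 (5nM) with Luciferin-H EGE at 10uM (its KM) in 50mM KPO4 was preincubated with compound for 10 min at 37C. NADPH regeneration started a 60 min 37C reaction. Luciferin was read by luminescence, normalized to 57uM ketoconazole.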

Assay [18] is described as follows: qHTS Assay for Identification of Small Molecule Agonists for Hypoxia Response Element Signaling Pathway (AID 914; active = well fitted activation curve with a large enough effect in the signal ratio, with a control signal flat, not every such curve was filed as active; the % refers to the signal ratio; also: % of control where 0% means no effect). Conditions: ME-180 (cervical carcinoma) HRE-bla reporter, beta-lactamase ratio, CoCl2, 17 h; activation: stronger effect = higher value. The method, boiled down:
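HRE-bla ME-180 cells, overnight plating in Opti-MEM with 0.5% dialyzed FBS; cpd titration + EC50 CoCl2, 17 h, 37 degrees Celsius; CCF4 2.5 h RT; 460/530 nm ratio; AC50.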

Values without a mark were called inactive. Results filed as inconclusive are left out. Calls of active or inactive are those of the source. Unless noted, calls follow the shape of the dose curve; as a rule, active = well fitted curve in the direction sought with a large enough effect; inconclusive = small, poorly fitted or top-dose-only effect, or another doubt; inactive = no such curve, though single readings can be large; an effect the other way counts as inactive or inconclusive.

Chain of Lysosomal acid glucosylceramidase (Homo sapiens) (P04062 whole entry, looked up): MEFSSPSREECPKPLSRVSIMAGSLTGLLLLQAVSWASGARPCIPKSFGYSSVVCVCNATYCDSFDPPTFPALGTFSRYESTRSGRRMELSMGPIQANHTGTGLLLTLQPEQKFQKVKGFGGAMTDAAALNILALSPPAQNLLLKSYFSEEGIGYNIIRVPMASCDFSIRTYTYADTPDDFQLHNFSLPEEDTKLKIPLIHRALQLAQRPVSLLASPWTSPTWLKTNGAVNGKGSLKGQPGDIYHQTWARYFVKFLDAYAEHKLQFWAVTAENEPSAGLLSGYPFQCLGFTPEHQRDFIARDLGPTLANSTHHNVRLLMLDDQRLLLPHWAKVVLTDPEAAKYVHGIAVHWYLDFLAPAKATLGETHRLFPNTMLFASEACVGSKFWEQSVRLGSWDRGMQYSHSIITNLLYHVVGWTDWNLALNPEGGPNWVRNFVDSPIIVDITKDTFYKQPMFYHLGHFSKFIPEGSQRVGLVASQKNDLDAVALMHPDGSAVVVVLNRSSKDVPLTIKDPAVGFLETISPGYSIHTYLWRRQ
Chain of Cytochrome P450 1A2 (Homo sapiens) (P05177 whole entry, looked up): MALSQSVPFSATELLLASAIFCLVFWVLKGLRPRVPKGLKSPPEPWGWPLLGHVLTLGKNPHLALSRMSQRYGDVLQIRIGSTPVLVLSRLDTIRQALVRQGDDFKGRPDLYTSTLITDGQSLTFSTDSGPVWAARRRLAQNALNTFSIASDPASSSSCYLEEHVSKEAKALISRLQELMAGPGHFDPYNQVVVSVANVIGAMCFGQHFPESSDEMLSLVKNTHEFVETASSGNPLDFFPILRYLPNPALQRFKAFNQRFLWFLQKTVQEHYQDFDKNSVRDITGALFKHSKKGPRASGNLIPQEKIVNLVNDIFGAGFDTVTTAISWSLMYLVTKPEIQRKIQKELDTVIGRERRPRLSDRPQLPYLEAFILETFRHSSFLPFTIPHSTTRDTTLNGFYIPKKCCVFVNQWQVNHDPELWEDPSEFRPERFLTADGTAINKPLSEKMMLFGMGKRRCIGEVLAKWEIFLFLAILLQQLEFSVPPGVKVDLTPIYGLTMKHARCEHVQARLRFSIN
Chain of Cytochrome P450 3A4 (Homo sapiens) (P08684 whole entry, looked up): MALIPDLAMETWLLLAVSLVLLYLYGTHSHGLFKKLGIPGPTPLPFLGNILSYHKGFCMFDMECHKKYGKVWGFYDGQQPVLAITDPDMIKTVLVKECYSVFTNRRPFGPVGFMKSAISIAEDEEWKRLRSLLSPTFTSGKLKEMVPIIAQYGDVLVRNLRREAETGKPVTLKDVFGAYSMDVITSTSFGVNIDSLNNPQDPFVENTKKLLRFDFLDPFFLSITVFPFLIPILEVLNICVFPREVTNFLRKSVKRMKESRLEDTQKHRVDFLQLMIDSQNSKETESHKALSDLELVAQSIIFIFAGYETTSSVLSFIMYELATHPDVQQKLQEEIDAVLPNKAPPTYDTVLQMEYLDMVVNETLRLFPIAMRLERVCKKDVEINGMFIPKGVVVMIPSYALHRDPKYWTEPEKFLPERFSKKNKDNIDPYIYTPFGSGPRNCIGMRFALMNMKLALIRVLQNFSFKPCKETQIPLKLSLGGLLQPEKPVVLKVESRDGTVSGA
Chain of Glucocorticoid receptor (Homo sapiens) (P04150 whole entry, looked up, the tested form may be a part): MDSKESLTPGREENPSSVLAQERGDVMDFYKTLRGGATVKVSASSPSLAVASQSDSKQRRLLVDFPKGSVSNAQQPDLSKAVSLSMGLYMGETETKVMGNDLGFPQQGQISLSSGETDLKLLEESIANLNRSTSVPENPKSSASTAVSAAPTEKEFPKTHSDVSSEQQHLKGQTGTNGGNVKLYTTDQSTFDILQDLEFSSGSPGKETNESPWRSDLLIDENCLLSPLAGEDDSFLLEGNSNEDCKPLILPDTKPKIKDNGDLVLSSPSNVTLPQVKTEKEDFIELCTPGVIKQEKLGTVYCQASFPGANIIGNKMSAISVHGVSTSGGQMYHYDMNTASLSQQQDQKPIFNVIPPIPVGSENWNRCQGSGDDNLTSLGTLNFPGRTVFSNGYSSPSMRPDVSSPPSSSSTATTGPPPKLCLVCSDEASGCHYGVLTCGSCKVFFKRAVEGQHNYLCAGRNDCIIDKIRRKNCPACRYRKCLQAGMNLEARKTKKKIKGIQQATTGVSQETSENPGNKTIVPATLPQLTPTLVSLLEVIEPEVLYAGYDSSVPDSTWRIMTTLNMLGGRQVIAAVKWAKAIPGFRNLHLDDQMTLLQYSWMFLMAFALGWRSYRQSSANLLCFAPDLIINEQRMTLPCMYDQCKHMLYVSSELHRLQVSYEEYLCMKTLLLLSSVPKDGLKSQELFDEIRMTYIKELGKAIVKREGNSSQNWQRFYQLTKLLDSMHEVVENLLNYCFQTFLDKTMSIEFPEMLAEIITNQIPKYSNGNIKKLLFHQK
Chain of 3',5'-cyclic-AMP phosphodiesterase 4B (Homo sapiens) (Q07343 whole entry, looked up): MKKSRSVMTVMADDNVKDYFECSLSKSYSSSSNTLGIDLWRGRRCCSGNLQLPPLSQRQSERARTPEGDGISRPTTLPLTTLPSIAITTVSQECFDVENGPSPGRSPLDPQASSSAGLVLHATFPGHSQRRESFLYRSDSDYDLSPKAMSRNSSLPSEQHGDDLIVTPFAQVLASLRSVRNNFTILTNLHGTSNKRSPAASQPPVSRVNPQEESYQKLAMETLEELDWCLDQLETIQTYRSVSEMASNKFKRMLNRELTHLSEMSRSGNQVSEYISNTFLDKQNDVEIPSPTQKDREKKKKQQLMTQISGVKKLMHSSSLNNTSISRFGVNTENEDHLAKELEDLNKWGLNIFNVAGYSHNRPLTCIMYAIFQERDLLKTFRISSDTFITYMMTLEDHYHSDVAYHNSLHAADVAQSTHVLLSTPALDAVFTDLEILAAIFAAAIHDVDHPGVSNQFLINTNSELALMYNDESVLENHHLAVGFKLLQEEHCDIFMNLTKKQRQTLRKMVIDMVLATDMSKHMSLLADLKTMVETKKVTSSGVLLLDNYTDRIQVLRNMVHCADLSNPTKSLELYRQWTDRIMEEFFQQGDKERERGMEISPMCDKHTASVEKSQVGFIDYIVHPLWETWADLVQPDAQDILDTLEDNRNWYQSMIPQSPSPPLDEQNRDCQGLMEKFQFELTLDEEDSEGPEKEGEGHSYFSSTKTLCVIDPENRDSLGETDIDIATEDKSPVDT
Chain of Cytochrome P450 2C9 (Homo sapiens) (P11712 whole entry, looked up): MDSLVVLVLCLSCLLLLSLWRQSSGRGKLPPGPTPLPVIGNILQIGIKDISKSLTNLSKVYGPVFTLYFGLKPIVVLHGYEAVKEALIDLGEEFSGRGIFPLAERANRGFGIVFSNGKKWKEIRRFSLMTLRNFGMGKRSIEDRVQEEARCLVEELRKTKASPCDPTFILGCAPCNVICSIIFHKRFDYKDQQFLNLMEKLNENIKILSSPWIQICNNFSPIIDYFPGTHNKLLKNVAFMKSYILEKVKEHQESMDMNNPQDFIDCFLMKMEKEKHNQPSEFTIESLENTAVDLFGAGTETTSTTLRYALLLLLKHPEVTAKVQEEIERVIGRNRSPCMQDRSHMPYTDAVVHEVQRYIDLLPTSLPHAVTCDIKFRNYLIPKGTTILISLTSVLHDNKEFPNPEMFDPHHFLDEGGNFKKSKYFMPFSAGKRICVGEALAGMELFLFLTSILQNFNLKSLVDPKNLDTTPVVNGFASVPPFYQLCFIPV
Chain of Ubiquitin carboxyl-terminal hydrolase 1 (Homo sapiens) (O94782 whole entry, looked up): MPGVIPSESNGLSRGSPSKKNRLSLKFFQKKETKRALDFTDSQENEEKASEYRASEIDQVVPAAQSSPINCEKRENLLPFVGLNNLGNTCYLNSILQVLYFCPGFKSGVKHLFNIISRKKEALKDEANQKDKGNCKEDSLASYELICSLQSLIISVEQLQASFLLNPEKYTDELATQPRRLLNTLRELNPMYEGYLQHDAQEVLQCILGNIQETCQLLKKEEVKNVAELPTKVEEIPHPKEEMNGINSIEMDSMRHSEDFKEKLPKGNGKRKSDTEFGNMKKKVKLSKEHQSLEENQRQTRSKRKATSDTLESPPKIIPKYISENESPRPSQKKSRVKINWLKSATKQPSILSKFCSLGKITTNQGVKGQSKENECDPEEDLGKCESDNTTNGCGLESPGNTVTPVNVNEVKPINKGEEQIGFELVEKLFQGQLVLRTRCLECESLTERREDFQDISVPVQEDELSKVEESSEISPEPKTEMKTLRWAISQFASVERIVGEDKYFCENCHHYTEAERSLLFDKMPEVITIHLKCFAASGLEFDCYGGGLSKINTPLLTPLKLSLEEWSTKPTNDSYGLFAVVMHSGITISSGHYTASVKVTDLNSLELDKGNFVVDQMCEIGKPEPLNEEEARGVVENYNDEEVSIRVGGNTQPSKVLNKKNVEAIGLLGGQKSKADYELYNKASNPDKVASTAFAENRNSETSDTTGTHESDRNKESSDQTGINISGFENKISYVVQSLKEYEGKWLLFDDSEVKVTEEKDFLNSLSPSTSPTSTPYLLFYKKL
Chain of Dual specificity protein kinase CLK4 (Homo sapiens) (Q9HAZ1 whole entry, looked up): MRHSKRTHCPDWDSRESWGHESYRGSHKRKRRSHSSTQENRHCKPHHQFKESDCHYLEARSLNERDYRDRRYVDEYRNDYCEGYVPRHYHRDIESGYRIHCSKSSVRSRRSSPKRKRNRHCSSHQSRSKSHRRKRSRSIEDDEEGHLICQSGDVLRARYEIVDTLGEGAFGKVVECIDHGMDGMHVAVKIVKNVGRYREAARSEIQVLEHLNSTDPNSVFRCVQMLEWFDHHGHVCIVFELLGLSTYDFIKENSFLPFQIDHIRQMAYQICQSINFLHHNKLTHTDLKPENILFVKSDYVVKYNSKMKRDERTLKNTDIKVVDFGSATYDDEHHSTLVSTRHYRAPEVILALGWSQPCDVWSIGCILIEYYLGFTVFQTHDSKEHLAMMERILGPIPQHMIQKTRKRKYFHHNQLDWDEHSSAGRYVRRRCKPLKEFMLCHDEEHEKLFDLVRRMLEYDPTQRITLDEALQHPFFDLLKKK

Regarding `CS(=O)(=O)Nc1cccc(-c2nccc(NCc3cccs3)n2)c1`, the Potency in assay [1] was more than 11.4 µM; in [4] it was more than 46 µM; in assay [5], more than 46 µM; in assay [8], 35.5 µM (active). Also, in [2], the activity change, negative = inhibition was 14.7%. Besides, the activity, negative = inhibition in assay [3] is -12.9%. The Potency entry in [6], in [7], in assay [9] and in assay [10] was “inactive” in each case. Further, the outcome in assay [11] was inactive.

As to `CC(=O)NCCNc1ncnc2ccc(-c3ccccc3C(F)(F)F)cc12`, the Potency is more than 11.4 µM in assay [1]; 10 µM (active) in assay [13]; more than 46 µM in assay [4]; more than 46 µM in [5]; 6.31 µM (active) in [14]; 31.6 µM (active) in [8]. Further, the activity change, negative = inhibition was 12.5% in [12] and 6.87% in assay [2]. In addition, the Potency result in assay [6], in [15], in assay [9] and in assay [10] was “inactive” in each case. In addition, the result in assay [11] was inactive.

On to `COc1ccccc1CNc1cc(-c2ccccc2OC)ncn1`, for which the Potency in assay [1] is more than 11.4 µM; in assay [13] it was 2.51 µM (active); in assay [4], more than 46 µM; in [5], more than 46 µM; in assay [17], 1.58 µM (active). For the same molecule, the activity change, negative = inhibition was -14.2% in [12], -2.18% in assay [2] and 31.3% [at 2.29 µM] in [16]. Moreover, in [3], the activity, negative = inhibition was -12.6%. For the same molecule, the Potency entry in assay [6], in assay [7], in [15], in assay [9] and in assay [10] was “inactive” each time. The result in [11] was inactive.

For the molecule `COc1ccc(-c2nc3cncnc3n(-c3ccccc3)c2=O)cc1`, the Potency in assay [1] was more than 11.4 µM; in [4] it was more than 9.22 µM; in assay [5] it was more than 46 µM. Moreover, the activity change, negative = inhibition in assay [12] is -9.87%; in assay [2], -10.5%. Also, in assay [3], the activity, negative = inhibition was -2.81%. Moreover, the Potency result in [6], in assay [8] and in [10] was “inactive” in each case. In assay [11], the outcome was inactive.

As to `O=c1c(-c2cccc(Cl)c2)nc2cncnc2n1Cc1ccccc1`, the Potency in assay [16] was 1.26 µM (active).

`COc1cccc(-c2cncnc2NCc2cccs2)c1`: the Potency in assay [16] is 0.398 µM (active).

As for `c1cncc(CNc2cc(-c3ccoc3)ncn2)c1`, the activation in assay [18] is 0.531%.

For `COc1ccc(-c2nc3cnc(N(C)C)nc3n(Cc3ccc(F)cc3)c2=O)cc1`, the results for the Potency in [1], in assay [4] and in assay [5] were more than 11.4 µM, more than 9.22 µM and more than 46 µM, respectively. In addition, the activity change, negative = inhibition in assay [2] is 102% [activator] (active). Moreover, the activity, negative = inhibition in assay [3] was 126% [activator] (active). Moreover, the Potency result in [6], in [7], in assay [9] and in assay [10] was “inactive” throughout. In [11], the outcome was inactive.

As to `CCNc1ncc2nc(-c3cccs3)c(=O)n(C[C@H]3CCCO3)c2n1`, the Potency in [1] is more than 11.4 µM; in assay [13], 2.51 µM (active); in assay [4] it was more than 9.22 µM; in assay [5], more than 46 µM. Further, the activity change, negative = inhibition in assay [12] is 9.48%; in [2], 18.7%. The Potency result in assay [6], in assay [15], in assay [9] and in assay [10] was “inactive” each time. Moreover, in [11], the outcome was inactive.

As for `COc1ccc2[nH]cc(CCNc3cc(-c4c(C)noc4C)ncn3)c2c1`, the activity change, negative = inhibition in assay [12] is 8.05%; in [2], 0.421%. The activity, negative = inhibition in assay [3] was -0.948%. Further, in assay [5], the Potency was more than 46 µM. In addition, the Potency result in assay [6], in assay [7], in assay [9] and in assay [10] was “inactive” each time. For the same molecule, the result in assay [11] was inactive.
